From ChEMBL document CHEMBL3988442, “University of Dundee, Small-Polar-MMV Screening Library” (2021)
Out of some 48,000 compounds screened, about 13,000 (27%) showed an effect of 50% or more. The list shows a part of the results.

test system: Wolbachia pipientis; experiment: Anti-Wolbachia Cell-Based Screen; assay type: functional; parameters: scale not given: in the data most compounds retested in dose-response had high values; conditions: 5 µM

Compound | Percent Effect
CC(C)c1cc(C(=O)N2Cc3ccccc3CC2C(=O)O)nn1C (stereo not drawn) | 14.25%
CCn1c(CN(C)C(C)CSC)nc2c(F)cccc21 (stereo not drawn) | -3.593%
Cc1nc(CNC(=O)C(C)Oc2ccccc2F)no1 (stereo not drawn) | 94.07%
CN(CCc1cn[nH]c1)Cc1nc(Cc2cccc(C(F)(F)F)c2)no1 | -3.312%
Cc1cnc(NC(=O)c2cccc(CN(C)Cc3ccno3)c2)s1 | 0.9625%
CSc1ccc(CNc2n[nH]c(C)n2)cc1 | 110%
Cc1cnn(CC2CCCCN2CC(=O)Nc2c(C)n[nH]c2C)c1 (stereo not drawn) | 8.734%
N#Cc1cccc(S(=O)(=O)CCN2CCOC2=O)c1 | -9.929%
Cc1cc(C2CCCN2C(=O)CN2CCc3ccccc32)on1 (stereo not drawn) | -2.751%
CCc1nnc(C(C)N2CCN(CCC(C)(C)C)CC2)o1 (stereo not drawn) | 109.6%
CCCc1noc(CCC(=O)Nc2cc(C(F)(F)F)c[nH]c2=O)n1 | -8.892%
CCN(CC)C1COc2ccc(Br)cc2C1=O (stereo not drawn) | 104.3%
O=C(NCc1ccccn1)NC1CCCN(c2ncccn2)C1 (stereo not drawn) | 20.37%
CC(Oc1cccc(F)c1)C(=O)N(CC(N)=O)C1CCCC1 (stereo not drawn) | -28.68%
CC(=O)N1CCc2nc(-c3ccccc3)nc(NC(C)C)c2CC1 | 96.01%
CC(=O)NCCNCC1(O)CCCN(CCC2CCCCC2)C1=O (stereo not drawn) | -25.88%
CC(=O)N[C@@H]1CN(C(=O)c2cc3ccccc3[nH]2)C[C@H]1c1ccc(C)o1 | 5.04%
Cc1nnc([C@@]23CCO[C@@H]2CCN(Cc2ccc4c(c2)OCO4)C3)o1 | 107.4%
CNS(=O)(=O)CC(=O)N(C1CCCC1)C1CC1 | -5.548%
CC(C)CN1CCC2(Cc3ccccc3NC2=O)C1 (stereo not drawn) | 2.79%
O=C(CN1CCSC2(CCCCC2)C1)NCC(F)(F)F | -26.69%
c1cc(CCN2CCN(c3ccc4nncn4n3)CC2)ccn1 | 116%
Cn1c(C(N)=O)cc2c1CN(C(=O)C1CC(=O)N(C(C)(C)C)C1)CC2 (stereo not drawn) | -2.281%
COCCCC1(CO)CCCN(CCc2ccccn2)C1 (stereo not drawn) | 15.21%
O=C(N1CCCCC1)N1CCN(c2ccc(Cl)nn2)C(=O)C1 | 123%

Compound | Percent Effect
Cc1cccc(-c2nnn3c2COC(CNS(=O)(=O)C2CC2)C3)c1 (stereo not drawn) | -1.824%
CC(C)Cc1cc(C(=O)NCCn2nc3ccccn3c2=O)[nH]n1 | -3.6%
Cc1cccc(NC2CCN(C(=O)Nc3ccc(F)cc3C)CC2)n1 | 119.5%
CO[C@H]1CN(Cc2nc3ccccc3n2C)CC[C@@]12CCCO2 | 137.2%
Cc1nc2ccccc2nc1NCc1cccc(OCC2CCCO2)c1 (stereo not drawn) | 113.3%
COC(C)c1cccc(NCc2ccsc2)c1 (stereo not drawn) | -13.03%
COc1cccc(C(=O)Nc2ccc(OCCC(N)=O)cc2)c1OC | 3.494%
COc1ccccc1C(O)Cn1cc(C(=O)NCC2CC2)nn1 (stereo not drawn) | -12.95%
COCC1CC2(CCN(Cc3ccccn3)CC2)CN1c1ncccn1.O=C(O)C(F)(F)F.O=C(O)C(F)(F)F.O=C(O)C(F)(F)F (stereo not drawn) | 0.4015%
CNS(=O)(=O)c1ccc(CN2CCN3CCNC(=O)C3C2)cc1 (stereo not drawn) | -0.7065%
CN(C)C(=O)C1CN(Cc2ccccc2)CCN(S(C)(=O)=O)C1 (stereo not drawn) | 1.114%
Cc1nn(C)c2nc(N(Cc3cnn(C)c3)C3CCCCC3)sc12 | -14.1%
CCN(CC)c1ccc(-c2nc(-c3cccc(OC)c3OC)no2)cn1 | -1.328%
Cc1noc(C2CCN(C(=O)c3ccc(NC4CC4)nc3)CC2)n1 | -4.487%
CC(C)N1CCC(CC(=O)NCC2OCCc3ccccc32)CC1 (stereo not drawn) | -17.34%
c1ccc2c(c1)CCN(c1ncnc3sc4c(c13)CCNC4)C2 | -22.34%
O=C(NCCC1CN(Cc2cccnc2)CCO1)c1ccsc1 (stereo not drawn) | -9.218%
CN(Cc1cccc(-n2cccn2)c1)c1cc(N2CCCC2)nc(N)n1 | 13.85%
Cc1c(NCc2cccc(C#N)c2)cccc1S(=O)(=O)NC1CC1 | -25.48%
CN1CCC(NC(=O)Cc2csc(C(C)(C)C)n2)CC1 | -5.316%
O=c1c(-c2ccnc(N3CCC[C@H]3CO)n2)cnc2sccn12 | 102.3%
COCCCN(Cc1ccncc1)C(=O)CSc1ccc(F)cc1 | -0.07203%
CC(C)(C)c1cn2nc(N3CCOC(Cn4cncn4)C3)sc2n1 (stereo not drawn) | 9.569%
CCCc1nc(C(=O)N2CCCn3nc(CCC(=O)O)cc3C2)cs1 | -10.82%
O=C(O)C(F)(F)F.O=S(=O)(c1cccs1)N1CC[C@H]2[C@H]1CCN2c1ncccn1 | -7.709%

Compound | Percent Effect
O=C1Nc2ccccc2NC12CCN(Cc1nnc(C3CC3)o1)CC2 | 10.49%
COCCCN(C)C(=O)c1nnn(-c2ccccc2Cl)c1C | -5.685%
COCCN1C(=O)C[C@@H]2[C@H]1CCN2C(=O)COc1ccccc1 | -17.47%
Cc1cc(C[C@@H]2CCC[C@H]2NCc2cccc(F)c2F)on1.O=C(O)CC(O)(CC(=O)O)C(=O)O | 111.2%
O=C(c1cc(C2CC2)on1)N1C[C@H]2CC[C@](O)(c3ccccc3F)[C@H]2C1 | 127.6%
CS(=O)(=O)Nc1cccc(CNC(=O)CCc2ccsc2)c1 | -4.988%
CS(=O)(=O)CC1CCCN(c2ncnc3c2Cc2ccccc2OC3)C1 (stereo not drawn) | 8.787%
Cc1cc2c(C)cc(O)cc2c(=O)o1 | -3.203%
CN(C)C(C(=O)NCC(F)(F)F)c1cccc(F)c1 (stereo not drawn) | -4.686%
Cc1csc(CNC(=O)NCc2ccc3c(c2)OCCO3)n1 | -13.77%
Cn1ccnc1CN1CCC2(CC1)COCCN(S(C)(=O)=O)C2.O=C(O)C(F)(F)F | 104.9%
CC(OCC1CC1)C(=O)NCc1ccc(Cn2ccnc2)cc1 (stereo not drawn) | -1.593%
O=C(Cn1c(=O)oc2ccccc21)N1Cc2cncnc2C1 | -8.946%
Cc1cc(NC(=O)Cn2cnc(-c3cccs3)cc2=O)no1 | 10.41%
CSc1ncccc1C(=O)N1C[C@H]2CC[C@@H]1CN(CC(=O)N(C)C)C2 | -12.01%
NC(=O)c1nc(COc2ccc3c(c2)OCO3)no1 | 26.77%
CC(=O)N1CCC[C@H]1C(=O)N(C)CCCOc1ccccc1 | 16.69%
Cc1cccc(N2CCN(CCNC(=O)c3ccnn3C)CC2)c1 | 20.06%
CN(C)CCCNC(=O)c1ccnc(OCc2ccccc2)c1 | -11.72%
CC1CCN(S(=O)(=O)NC2CCCCNC2=O)CC1 (stereo not drawn) | 36.47%
Cc1cccc(CN2CC[C@H]3CO[C@H](CNC(=O)N(C)C)[C@H]3C2)c1.O=C(O)C(F)(F)F | -5.522%
O=C([C@H]1CC[C@@H]2[C@@H](CCN2c2ncccn2)O1)N1CCCCO1 | 84.25%
COc1cccc(-c2noc(C3CCN(CC(N)=O)C3)n2)c1 (stereo not drawn) | 113.2%
COc1ccc(C(=O)N2CCCC(NC(=O)C(C)C)C2)c(O)c1 (stereo not drawn) | 103.8%
CC(NC(=O)NCCNc1ccccn1)c1cccs1 (stereo not drawn) | 84.24%

Compound | Percent Effect
Cc1ccc(S(=O)(=O)NCC2CNCCOC2)cc1Cl (stereo not drawn) | -1.884%
Cc1cc(C)n(C2CCCN(C(=O)c3c[nH]c(=O)c(Cl)c3)C2)n1 (stereo not drawn) | -7.23%
CC1(C)Cc2nc(C(C)(C)C)ncc2C(NC(=O)CN)C1 (stereo not drawn) | 108.4%
CC1c2ncc(CNC(=O)C3CC3)n2CCN1Cc1cnn(C)c1.O=C(O)C(F)(F)F.O=C(O)C(F)(F)F (stereo not drawn) | -12.81%
CCC(=O)Nc1cccc(OCC(=O)N2CC=CC2C(C)C)c1 (stereo not drawn) | 89.02%
Cc1cc(C)nc(Nc2nccnc2C2CCCN(CCO)C2)n1 (stereo not drawn) | 115.9%
Cc1ccc(O)c(CN2CCn3nc(C(=O)N4CCCC4)cc3C2)n1 | -10.87%
O=C(c1cccc2[nH]ncc12)N1CCCC1c1noc(C2CC2)n1 (stereo not drawn) | -9.191%
CCN(CC)C(CNC(=O)CCc1nc(C(C)C)no1)c1ccco1 (stereo not drawn) | -1.128%
CCn1c(C)nnc1CN(C)C1CCN(CCn2cccn2)C1 (stereo not drawn) | 0.3298%
Cc1cc(C(=O)NCCSC2CCCC2)no1 | -0.7527%
CN(Cc1ccc([S+](C)[O-])cc1)c1ccc(Cl)cn1 (stereo not drawn) | -11.61%
CC(=O)N1N=C(c2cccs2)OC1C(=O)Nc1ccccc1 (stereo not drawn) | 103.8%
CCN1CCN(CCNc2nc3ccc(C)cc3c(=O)n2C)CC1 | 1.756%
O=C(c1ccccc1OCC1CC1)N1CCCC1Cn1cccn1 (stereo not drawn) | 15.75%
CNC(=O)CCc1cc(C)nc(C2CCN(c3ccccc3)CC2)c1 | 115.5%
O=C(NCc1cccnc1)c1cn(CCc2ccccc2)nn1 | 77.17%
CC(C)(C)c1ccc(C2(C(=O)NCCS(N)(=O)=O)CC2)cc1 | -15.99%
CN(C)S(=O)(=O)N1C[C@H]2CCC[C@@]2(COc2cccnc2)C1.O=C(O)C(F)(F)F | 5.762%
CN(Cc1noc2c1CCCC2)C(=O)Cn1c(=O)cnc2ccccc21 | 5.556%
Cc1ccc(Cl)cc1S(=O)(=O)NCc1cnc(N(C)C)n1C | -1.472%
Cc1cc(CN2CCCC(CNC(=O)Cn3cccn3)C2)oc1C (stereo not drawn) | -41.99%
CC(C)c1nnc(NC(=O)NCc2cccnc2NCCN(C)C)s1 | -11.78%
